Results: PubChem BioAssay
A number with no mark means an inactive call. For part of these data: Measured potencies and affinities stand elsewhere. Active and inactive are the calls of the source. Unless noted, the rule behind the calls is not given here.

How the values were obtained:
[1] = antimalarial activity against Dd2 strain (AID 2302;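 active = growth inhibition above 50% at the single 2 µM test dose, taken to imply half-maximal potency below 2 µM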;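 note: 0% = DMSO untreated growth and 100% = chloroquine plus artemisinin killed control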); settings: P. falciparum Dd2 in RBCs, LDH growth readout, 72 h; at 2 µM; active compounds read high
[2] = human hepatoma cell viability loss – ATP luminescence, cytotoxicity control for P. falciparum antimalarial project, primary screen (AID 2303;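 active = inhibition above 50%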;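 note: 0% = DMSO wells and 100% = digitonin-killed cells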); settings: HepG2 viability, 24-48 h, at 10 µM, active compounds read high
[3] = target: L-lactate dehydrogenase (Plasmodium falciparum (isolate CDC / Honduras)) (UniProt Q27743); test: PfLDH activity inhibition – cell lysate, 3D7 strain, counter-screen for P. falciparum growth inhibition project (AID 2304);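 note: 0% = vehicle and 100% = reference inhibitor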; settings: P. falciparum 3D7 crude extract, LDH APAD/NBT absorbance; at 2 µM; active compounds read high
[4] = inhibition of 3D7 malaria parasite growth – strain 3D7 (AID 2306);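 note: 0% = DMSO wells and 100% = chloroquine plus artemisinin control wells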; settings: P. falciparum 3D7 erythrocytic growth, LDH absorbance, 72 h; at 2 µM; active compounds read high
[5] = target: Calcium-dependent protein kinase 1 (Plasmodium falciparum (isolate 3D7)) (UniProt P62344); test: PfCDPK1 kinase inhibitors, biochemical, TCAMS library (AID 1159585; cut-off not given, nearly all actives have IC50 up to about 0.98 µM;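 note: inhibitors leave more ATP so luminescence rises with inhibition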); settings: recombinant PfCDPK1, Kinase-Glo ATP depletion luminescence
[6] = target: Plasmodium falciparum protein kinase 6 (PK6, PF3D7_1337100) (UniProt Q8IDW1); test: PfPK6 kinase inhibitors, biochemical, TCAMS library (AID 1159586); settings: recombinant PfPK6, Kinase-Glo ATP depletion luminescence
[7] = target: Protein kinase 7 (PK7), Plasmodium falciparum 3D7 (PF3D7_0213400) (UniProt Q7YTF7); test: inhibition of Plasmodium PK7 catalytic activity – biochemical, TCAMS antimalarial set, Kinase-Glo luminescence (AID 1159587); settings: recombinant PfPK7, Kinase-Glo ATP depletion luminescence
[8] = target: Calcium-dependent protein kinase 4 (Plasmodium falciparum (isolate 3D7)) (UniProt Q8IBS5); test: PfCDPK4 kinase inhibitors, biochemical, TCAMS library (AID 1159588; cut-off not given, nearly all actives have IC50 up to about 0.91 µM); settings: recombinant PfCDPK4, Kinase-Glo ATP depletion luminescence
Calcium-dependent protein kinase 4 (Plasmodium falciparum (isolate 3D7)), sequence (Q8IBS5 whole entry, looked up): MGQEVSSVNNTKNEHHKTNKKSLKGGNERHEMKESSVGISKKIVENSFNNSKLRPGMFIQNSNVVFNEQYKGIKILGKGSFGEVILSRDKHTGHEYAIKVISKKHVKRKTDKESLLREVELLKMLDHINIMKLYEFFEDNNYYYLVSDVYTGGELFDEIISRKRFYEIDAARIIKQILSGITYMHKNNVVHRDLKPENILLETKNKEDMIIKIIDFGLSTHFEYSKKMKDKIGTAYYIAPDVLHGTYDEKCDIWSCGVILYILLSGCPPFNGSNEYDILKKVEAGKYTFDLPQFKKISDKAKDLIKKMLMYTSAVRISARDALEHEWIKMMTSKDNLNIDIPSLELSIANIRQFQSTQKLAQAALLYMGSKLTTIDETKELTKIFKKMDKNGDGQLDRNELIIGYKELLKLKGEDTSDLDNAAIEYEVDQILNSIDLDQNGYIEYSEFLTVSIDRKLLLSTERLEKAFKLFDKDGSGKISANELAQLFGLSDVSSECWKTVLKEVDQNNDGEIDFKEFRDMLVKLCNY

Calcium-dependent protein kinase 1 (Plasmodium falciparum (isolate 3D7)), sequence (P62344 whole entry, looked up): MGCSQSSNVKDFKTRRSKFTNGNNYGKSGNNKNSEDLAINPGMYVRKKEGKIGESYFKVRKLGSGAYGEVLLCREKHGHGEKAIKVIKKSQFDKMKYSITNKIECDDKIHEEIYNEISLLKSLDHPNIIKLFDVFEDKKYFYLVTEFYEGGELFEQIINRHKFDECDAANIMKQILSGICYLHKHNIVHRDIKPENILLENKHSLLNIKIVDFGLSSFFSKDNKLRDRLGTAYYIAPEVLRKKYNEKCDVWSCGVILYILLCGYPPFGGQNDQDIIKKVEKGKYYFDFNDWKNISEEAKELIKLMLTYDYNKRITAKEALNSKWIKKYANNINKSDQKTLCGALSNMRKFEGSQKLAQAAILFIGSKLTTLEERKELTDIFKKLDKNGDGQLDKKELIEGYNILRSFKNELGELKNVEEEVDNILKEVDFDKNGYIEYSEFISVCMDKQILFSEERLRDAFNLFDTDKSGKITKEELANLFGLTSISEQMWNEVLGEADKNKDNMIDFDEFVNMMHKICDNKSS
Protein kinase 7 (PK7), Plasmodium falciparum 3D7 (PF3D7_0213400), sequence (Q7YTF7 1-343): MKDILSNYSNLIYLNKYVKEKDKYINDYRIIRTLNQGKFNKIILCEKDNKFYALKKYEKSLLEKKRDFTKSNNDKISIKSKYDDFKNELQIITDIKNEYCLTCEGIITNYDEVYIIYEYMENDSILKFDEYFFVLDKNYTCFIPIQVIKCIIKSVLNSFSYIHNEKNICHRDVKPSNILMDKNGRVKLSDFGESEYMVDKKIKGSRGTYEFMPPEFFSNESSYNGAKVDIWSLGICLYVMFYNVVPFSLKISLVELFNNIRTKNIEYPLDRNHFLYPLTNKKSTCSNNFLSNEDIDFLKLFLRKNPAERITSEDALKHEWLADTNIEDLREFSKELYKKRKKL
L-lactate dehydrogenase (Plasmodium falciparum (isolate CDC / Honduras)), sequence (Q27743 whole entry, looked up): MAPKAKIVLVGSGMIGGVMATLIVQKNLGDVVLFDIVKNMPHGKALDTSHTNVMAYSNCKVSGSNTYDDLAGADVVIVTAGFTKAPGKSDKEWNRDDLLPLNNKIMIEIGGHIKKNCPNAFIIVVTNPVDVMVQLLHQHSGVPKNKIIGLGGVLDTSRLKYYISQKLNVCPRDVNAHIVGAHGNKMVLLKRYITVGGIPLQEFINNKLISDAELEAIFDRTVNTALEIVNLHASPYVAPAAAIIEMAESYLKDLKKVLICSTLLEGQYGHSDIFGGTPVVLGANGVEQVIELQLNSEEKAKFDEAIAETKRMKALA
Plasmodium falciparum protein kinase 6 (PK6, PF3D7_1337100), sequence (Q8IDW1 1-305): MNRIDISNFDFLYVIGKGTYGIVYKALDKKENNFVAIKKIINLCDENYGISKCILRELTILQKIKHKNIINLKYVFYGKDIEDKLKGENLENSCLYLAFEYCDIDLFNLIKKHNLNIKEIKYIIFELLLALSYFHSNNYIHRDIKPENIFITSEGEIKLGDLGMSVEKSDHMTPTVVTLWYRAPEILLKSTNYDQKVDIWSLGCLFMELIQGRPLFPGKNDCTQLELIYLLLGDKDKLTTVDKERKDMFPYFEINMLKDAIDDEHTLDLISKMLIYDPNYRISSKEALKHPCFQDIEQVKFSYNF

For COc1ccc(CNC2CCN(C)CC2)cc1-c1ccc(S(=O)(=O)NC2CCC2)c(F)c1, the growth inhibition [1] was 97% (active), the inhibition [2] was 96% (active) and the inhibition [3] was 7%. For the same compound, the growth inhibition [4] was 101% (active), the outcome [5] was “inactive” and the outcome [6] was “inactive”. The outcome [7] was “inactive” and the outcome [8] was “inactive”.

In the case of CN(C)CCN(C)Cc1ccc(-c2ccc3c(Nc4ccc(Oc5ccccn5)cc4)ccnc3c2)o1, the growth inhibition [1] is reported as 100% (active), the inhibition [2] is reported as 16% and the inhibition [3] is reported as 6%. For the same compound, the growth inhibition [4] was 100% (active), the outcome [5] was “inactive” and the outcome [6] was “inactive”. The outcome [7] was “inactive” and the outcome [8] was “inactive”.

O=S(=O)(c1ccc(OCc2ccc(Cl)cc2)cc1)c1cc2c(cc1OCc1ccccc1)CCN(C1CCC1)CC2 gave a growth inhibition [1] of 13%, an inhibition [2] of 17% and an inhibition [3] of 6%. For the same compound, the growth inhibition [4] was 89% (active), the outcome [5] was “inactive” and the outcome [6] was “inactive”. The outcome [7] was “inactive” and the outcome [8] was “inactive”.

CC(C)C[C@H](Nc1ccnc(NCC2CCCCC2)n1)C(=O)Nc1ccccc1 showed a growth inhibition [1] of 42%, an inhibition [2] of 6% and an inhibition [3] of 2%. For the same compound, the growth inhibition [4] was 87% (active), the outcome [5] was “inactive” and the outcome [6] was “inactive”. The outcome [7] was “inactive” and the outcome [8] was “inactive”.

For Cc1[nH]c(C)c(-c2ccc(CCc3cccc(C(F)(F)F)c3)nc2)c(=O)c1Cl, the growth inhibition [1] was 97% (active), the inhibition [2] was 28% and the inhibition [3] was -2%. For the same compound, the growth inhibition [4] was 99% (active), the outcome [5] was “inactive” and the outcome [6] was “inactive”. For the same compound, the outcome [7] was “inactive” and the outcome [8] was “inactive”.

Clc1ccc(-c2cc3c(NCc4ccncc4)nccc3s2)cc1 gave a growth inhibition [1] of 8%, an inhibition [2] of 26% and an inhibition [3] of -1%. For the same compound, the growth inhibition [4] was 98% (active), the outcome [5] was “inactive” and the outcome [6] was “inactive”. The outcome [7] was “inactive” and the outcome [8] was “inactive”.

In the case of CC1(C)N=C(N)N=C(N)N1OCCCNC(=O)c1ccc(C(=O)NCCCON2C(N)=NC(N)=NC2(C)C)cc1, the growth inhibition [1] is reported as 96% (active), the inhibition [2] is reported as 0% and the inhibition [3] is reported as 3%. The growth inhibition [4] was 91% (active), the outcome [5] was “inactive” and the outcome [6] was “inactive”. For the same compound, the outcome [7] was “inactive” and the outcome [8] was “inactive”.

Work on O=C(Nc1ccc(Cl)cc1)c1ccc(CN2CCCN(Cc3ccccc3)CC2)cc1 yielded a growth inhibition [1] of 2%, an inhibition [2] of 46% and an inhibition [3] of 1%. The growth inhibition [4] was 96% (active), the outcome [5] was “inactive” and the outcome [6] was “inactive”. For the same compound, the outcome [7] was “inactive” and the outcome [8] was “inactive”.

For O=[N+]([O-])c1cnc(Nc2ccccc2O)nc1Nc1ccccc1O, the growth inhibition [1] was 80% (active), the inhibition [2] was 24% and the inhibition [3] was -3%. For the same compound, the growth inhibition [4] was 98% (active), the outcome [5] was “inactive” and the outcome [6] was “inactive”. The outcome [7] was “inactive” and the outcome [8] was “inactive”.

In the case of COc1ccc2c(NN=Cc3cccc(F)c3)ccnc2c1, the growth inhibition [1] is reported as 95% (active), the inhibition [2] is reported as 49% and the inhibition [3] is reported as -5%. For the same compound, the growth inhibition [4] was 101% (active), the outcome [5] was “inactive” and the outcome [6] was “inactive”. The outcome [7] was “inactive” and the outcome [8] was “inactive”.

For O=C(Nc1ccccc1Oc1ccccc1)NC1CCN(c2ccnc3cc(Cl)ccc23)C1 (stereo not drawn), the growth inhibition [1] was 74% (active), the inhibition [2] was -1% and the inhibition [3] was 0%. The growth inhibition [4] was 99% (active), the outcome [5] was “inactive” and the outcome [6] was “inactive”. The outcome [7] was “inactive” and the outcome [8] was “inactive”.

With Cc1ccccc1-c1nc2c(CN3CCC(O)(c4ccccc4)CC3)c(O)ccc2[nH]1 the growth inhibition [1] was 61% (active), the inhibition [2] was 27% and the inhibition [3] was 4%. For the same compound, the growth inhibition [4] was 92% (active), the outcome [5] was “inactive” and the outcome [6] was “inactive”. For the same compound, the outcome [7] was “inactive” and the outcome [8] was “inactive”.

For CN1CCN(c2ccc(Nc3c(C(N)=O)cnc4cc(-c5ccoc5)ccc34)cc2C(F)(F)F)CC1, the growth inhibition [1] was 97% (active), the inhibition [2] was 13% and the inhibition [3] was -9%. For the same compound, the growth inhibition [4] was 100% (active), the outcome [5] was “inactive” and the outcome [6] was “inactive”. The outcome [7] was “inactive” and the outcome [8] was “inactive”.

Work on Oc1ccc(Cc2cc(Oc3c(I)cc(CCc4ncc[nH]4)cc3I)ccc2O)cc1 yielded a growth inhibition [1] of 32%, an inhibition [2] of 10% and an inhibition [3] of -3%. The growth inhibition [4] was 101% (active), the outcome [5] was “inactive” and the outcome [6] was “inactive”. For the same compound, the outcome [7] was “inactive” and the outcome [8] was “inactive”.

With Cc1cc(=O)[nH]c2cc(Nc3ccnc(Nc4cccc(C(N)=O)c4)n3)ccc12 the growth inhibition [1] was 98% (active), the inhibition [2] was 27% and the inhibition [3] was -4%. The growth inhibition [4] was 99% (active), the outcome [5] was “inactive” and the outcome [6] was “inactive”. For the same compound, the outcome [7] was “inactive” and the outcome [8] was “inactive”.

For Cc1ncc([N+](=O)[O-])n1CCOC(=O)NC(Nc1ccc(Br)cc1)C(Cl)(Cl)Cl (stereo not drawn), the growth inhibition [1] was 102% (active), the inhibition [2] was 0% and the inhibition [3] was 5%. For the same compound, the growth inhibition [4] was 99% (active), the outcome [5] was “inactive” and the outcome [6] was “inactive”. For the same compound, the outcome [7] was “inactive” and the outcome [8] was “inactive”.

Cc1c(-c2ccc3c(c2)C(NCCCN2CCCCC2)CC3)cnc(N)c1C (stereo not drawn) gave a growth inhibition [1] of 3%, an inhibition [2] of 4% and an inhibition [3] of -3%. The growth inhibition [4] was 97% (active), the outcome [5] was “inactive” and the outcome [6] was “inactive”. The outcome [7] was “inactive” and the outcome [8] was “inactive”.

For CC1(C)N=C(N)NC(Nc2ccc(F)c(F)c2)=N1, the growth inhibition [1] was 1%, the inhibition [2] was 59% (active) and the inhibition [3] was -10%. The growth inhibition [4] was 91% (active), the outcome [5] was “inactive” and the outcome [6] was “inactive”. The outcome [7] was “inactive” and the outcome [8] was “inactive”.

With Nc1ccc2nc(C=Cc3ccc(Cl)cc3)[nH]c2c1 the growth inhibition [1] was 83% (active), the inhibition [2] was 19% and the inhibition [3] was 1%. For the same compound, the growth inhibition [4] was 91% (active), the outcome [5] was “inactive” and the outcome [6] was “inactive”. The outcome [7] was “inactive” and the outcome [8] was “inactive”.

With Fc1cccc(COc2ccc(Nc3ncnc4sc(C#C[C@H]5CC[C@H](CNCC(F)(F)F)N5)cc34)cc2Cl)c1 the growth inhibition [1] was 51% (active), the inhibition [2] was 10% and the inhibition [3] was -4%. The growth inhibition [4] was 100% (active), the outcome [5] was “inactive” and the outcome [6] was “inactive”. The outcome [7] was “inactive” and the outcome [8] was “inactive”.

In the case of O=C(Nc1ccc(-c2ccc(-c3nc4ccccc4[nH]3)s2)cc1)Nc1ccsc1, the growth inhibition [1] is reported as 54% (active), the inhibition [2] is reported as 25% and the inhibition [3] is reported as 5%. The growth inhibition [4] was 100% (active), the outcome [5] was “inactive” and the outcome [6] was “inactive”. The outcome [7] was “inactive” and the outcome [8] was “inactive”.
